Assay results as given in PubChem BioAssay (NCI).
This is part of a sample that, as a whole, favours compounds with a hit. Of some 79,000 tested, about 15% had one in any assay. Unmarked numbers belong to inactive results. Calls of active or inactive are those of the source. Cut-off read from the data, not from the text of the source: active = growth inhibition above about 70%; inactive = the rest.

Experiments:
[1] = NCI Yeast Anticancer Drug Screen. Data for the rad50 strain (AID 155);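 note: 0% = growth of vehicle-only cultures of the same strain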; details: S. cerevisiae rad50 strain growth inhibition, stronger effect = higher value
Outline: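 Relative growth inhibition (compound vs vehicle) was measured in yeast with a defined repair-gene alteration.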

[2] = NCI Yeast Anticancer Drug Screen. Data for the mec2-1 strain (AID 157); details: S. cerevisiae mec2-1 strain, stronger effect = higher value
Outline: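 Strain: mec2-1 (DNA repair/cell cycle alteration). Compound exposure, then growth measured; inhibition expressed relative to vehicle.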

[3] = NCI Yeast Anticancer Drug Screen. Data for the sgs1 mgt1 strain (AID 161);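 note: 0% = growth of cultures given vehicle only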; details: S. cerevisiae sgs1 mgt1 strain, stronger effect = higher value
Outline: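 Mutant yeast exposed to compound; growth scored against vehicle-only wells.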

[4] = NCI Yeast Anticancer Drug Screen. Data for the cln2 rad14 strain (AID 165);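 note: 0% = growth equal to vehicle treated cultures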; details: S. cerevisiae cln2 rad14 strain, stronger effect = higher value
Outline: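 Compounds are applied to the cln2 rad14 yeast strain, and growth is then compared with that of vehicle-treated cultures to give inhibition.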

[5] = NCI Yeast Anticancer Drug Screen. Data for the bub3 strain (AID 167); details: S. cerevisiae bub3 mutant strain, stronger effect = higher value
Outline: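 Screening used yeast with an engineered genetic alteration affecting cell cycle control. Compound-exposed cultures were compared with vehicle cultures, and reduced growth was taken as inhibition.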

[6] = NCI Yeast Anticancer Drug Screen. Data for the mlh1 rad18 strain (AID 175); details: S. cerevisiae mlh1 rad18 strain growth inhibition, stronger effect = higher value
Outline: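 Read-out is yeast growth inhibition, calculated against vehicle-only controls. The compound was applied to a strain engineered with DNA damage repair alterations.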

[7] = at 5.0 µM (retest, dose inferred, filed as 0.5)
[8] = at 50.0 µM (retest, dose inferred, filed as 5.0)

| SMILES | growth inhibition [1, 7] [%] | growth inhibition [1, 8] | growth inhibition ([1]; at 50.0 µM) | growth inhibition [2, 7] [%] | growth inhibition [2, 8] | growth inhibition ([2]; at 50.0 µM) | growth inhibition [3, 7] [%] | growth inhibition [3, 8] | growth inhibition ([3]; at 50.0 µM) | growth inhibition [4, 7] [%] | growth inhibition [4, 8] | growth inhibition ([4]; at 50.0 µM) | growth inhibition [5, 7] | growth inhibition [5, 8] | growth inhibition ([5]; at 50.0 µM) | growth inhibition [6, 7] | growth inhibition [6, 8] | growth inhibition ([6]; at 50.0 µM) |
| --- | --- | --- | --- | --- | --- | --- | --- | --- | --- | --- | --- | --- | --- | --- | --- | --- | --- | --- |
| Cc1nc2ccc3c(ccc4nc(C)c(N=Nc5ccc(C(=N)N)cc5)c(O)c43)c2c(O)c1N=Nc1ccc(C(=N)N)cc1 | 5 | 89% (active) | 93.8% (active) | 0 | 95% (active) | 95.6% (active) | -1 | 70% (active) | 85.2% (active) | -4 | 81% (active) | 87% (active) | -6% | 58% | 93.3% (active) | 2% | 77% (active) | 90.7% (active) |
| NC(=O)C(CCc1cccc2ccccc12)c1ccccc1 (configuration not stated) | 6 | 14% | 98.8% (active) | -10 | -6% | 94.5% (active) | -6 | 24% | 36.3% | -5 | -3% | 62.5% | -2% | 12% | 95.8% (active) | -8% | 14% | 98.4% (active) |
| COc1ccccc1Nc1nc(SC)ncc1SC | -4 | 91% (active) | 95.1% (active) | -12 | 75% (active) | 96.4% (active) | -5 | 69% | 94% (active) | -8 | 30% | 41.9% | 1% | 93% (active) | 98% (active) | -6% | 82% (active) | 92.2% (active) |
| CC1OC(C)C(O)C2=C1C(=O)c1ccccc1C2=O (configuration not stated) | -4 | 95% (active) | 91.9% (active) | -29 | 77% (active) | 86.3% (active) | 14 | 94% (active) | 91.8% (active) | 2 | 55% | 60.4% | 14% | 87% (active) | 83.5% (active) | 23% | 96% (active) | 87.8% (active) |
| COc1ccc(C(c2c(O)c3ccccc3oc2=O)N2CCOCC2)c(OC)c1 (configuration not stated) | -4 | 3% | 33.4% | -6 | 19% | 23.1% | -4 | 4% | 35.6% | 3 | -3% | 20.3% | -2% | 0% | 69.2% | -7% | -3% | 43.4% |
| COc1ccc(-c2c(C#N)c(S)n(NS(=O)(=O)c3ccc(C)cc3)c(=O)c2C#N)cc1 | 40 | 89% (active) | 28.8% | 18 | 88% (active) | 69.1% | 34 | 97% (active) | 61% | 48 | 64% | 20% | 58% | 95% (active) | 43.8% | 27% | 69% | 71.5% (active) |
| Nc1nc(N)c2nc(Sc3ccc(F)cc3)c(N)nc2n1 | -2 | 37% | 42.7% | -1 | -4% | 39.2% | -1 | 40% | 51.6% | 2 | 24% | 10.3% | -1% | 26% | 40.9% | 0% | 58% | 75.1% (active) |
| CN(C)CC1CCC2=C(C1=O)C(c1ccc(Cl)c(Cl)c1)C1=C(CCC(CN(C)C)C1=O)O2 (configuration not stated) | 14 | 11% | 75.5% (active) | -4 | -13% | 49.9% | -5 | 19% | 47.6% | 6 | -3% | -17.2% | -5% | 2% | 3.75% | 4% | 1% | 48.5% |
| CCCCCN(C(=O)CCl)c1ccccc1 | 2 | 36% | 55.7% | -3 | 14% | 35.2% | -1 | 19% | 53.7% | 3 | 5% | 13.8% | -4% | 6% | 50.5% | -2% | 24% | 67.6% |
| CCCC#CCCOC(=O)c1cc([N+](=O)[O-])cc([N+](=O)[O-])c1 | 3 | 97% (active) | 99.2% (active) | 5 | 99% (active) | 98.5% (active) | 12 | 99% (active) | 99.5% (active) | -7 | 76% (active) | 98.9% (active) | -11% | 96% (active) | 99.4% (active) | 5% | 98% (active) | 98.5% (active) |
| CC(=O)Oc1ccc(C)c(C(C)C(Cl)(Cl)Cl)c1 (configuration not stated) | 0 | 30% | 65% | -5 | 50% | 42.8% | 12 | 26% | 58.3% | 8 | 13% | 52.5% | -6% | 4% | 60% | 0% | 27% | 81.2% (active) |
| CS(=O)(=O)OCCN(CCOS(C)(=O)=O)c1ccc(C=Nc2cccc(Br)c2)c(Cl)c1 | 1 | 22% | 41.5% | -3 | 1% | -2.3% | -3 | 12% | 2.5% | -4 | -4% | -49.9% | 0% | 1% | 6.85% | 5% | 36% | 68.5% |
| FC(F)(F)c1nc(SCc2ccc(Cl)cc2)n[nH]1 | 3 | 20% | 2.45% | 0 | 1% | -13.8% | -7 | 15% | -22.4% | -10 | -17% | 38.6% | -9% | 0% | -33.4% | -3% | 13% | -17.8% |
| O=C(CBr)N1c2ccccc2S(=O)(=O)c2ccc3ccccc3c21 | 36 | 97% (active) | 79.5% (active) | 49 | 98% (active) | 87% (active) | 66 | 98% (active) | 81.2% (active) | 36 | 96% (active) | 64.5% | 79% (active) | 97% (active) | 76.5% (active) | 79% (active) | 97% (active) | 89.8% (active) |
| CC(C)(C)c1cc(C(P(=O)(c2ccccc2)c2ccccc2)P(=O)(c2ccccc2)c2ccccc2)cc(C(C)(C)C)c1O | 3 | 96% (active) | 97.9% (active) | -5 | 92% (active) | 93.7% (active) | -8 | 97% (active) | 98.1% (active) | 2 | 88% (active) | 94.7% (active) | -4% | 93% (active) | 96.3% (active) | -3% | 92% (active) | 96.7% (active) |
| Cc1c(-c2ccccc2)ccnc1/C=N/NC(=S)Nc1ccc(N(C)C)cc1 | 48 | 94% (active) | 74.8% (active) | 38 | 96% (active) | 76.7% (active) | 49 | 93% (active) | 70% (active) | 43 | 91% (active) | 60.6% | 59% | 94% (active) | 81.7% (active) | 36% | 93% (active) | 79.6% (active) |
| C1=C(CC2=C[P+](c3ccccc3)(c3ccccc3)C=C(c3ccccc3)O2)OC(c2ccccc2)=C[P+]1(c1ccccc1)c1ccccc1 | 17 | 96% (active) | 87.4% (active) | 8 | 98% (active) | 88% (active) | 35 | 98% (active) | 86.2% (active) | 25 | 98% (active) | 85.4% (active) | 32% | 98% (active) | 90.5% (active) | 6% | 95% (active) | 90.8% (active) |
| Cc1cc(Sc2ccccc2)c2c(C)ccc(C(C)C)cc1-2 | 0 | -7% | -13.8% | -8 | -12% | 61.4% | 1 | 6% | -0.65% | -16 | -9% | 78.2% (active) | -5% | -10% | 21.4% | -2% | -3% | 58% |
| CC(C)CC(N)C(=O)NNc1ccccc1 (configuration not stated) | 29 | 94% (active) | 96.8% (active) | 23 | 96% (active) | 84.2% (active) | 30 | 97% (active) | 88.6% (active) | 19 | 83% (active) | 94.2% (active) | 37% | 96% (active) | 97.5% (active) | 72% (active) | 99% (active) | 98% (active) |
